Molecules are shown by their SMILES. Records with an inconclusive call do not appear. A call without a number means that no potency is given here. The source made the active and inactive calls. The call rests on the fitted dose curve; in most records, active means well fitted cell-killing curve with a large enough effect in the repeat runs; inconclusive means weak or mixed curves, or effect the other way; inactive means no such curve, though single readings can be large or run the other way.

The nature of the assay: qHTS assay to identify small molecule antagonists of the retinoid-related orphan receptor gamma (ROR-gamma) signaling pathway - cell viability counter screen (AID 1159520). Further: nearly all actives have a fitted effect of over 50% in size. The following applies: Tet-on RORgamma CHO cells viability, ATP luminescence, 16 h; series mostly up to 92.4 µM. An excerpt:
U.S. Tox21 Program National Center for Advancing Translational Sciences [NCATS] NIH Chemical Genomics Center [NCGC] U.S. Environmental Protection Agency [EPA] National Institutes of Environmental Health Sciences [NIEHS] National Toxicology Program [NTP] U.S. Food and Drug Administration [FDA] Tox21 Assay Overview: Nuclear steroid hormone receptors are involved in many biological processes including inflammatory responses, cell proliferation, and apoptosis. Environmental factors or compounds disrupting these nuclear receptor pathways and gene expression may promote susceptibility to immunotoxicants and autoimmune diseases. One important group of these expression factors are the retinoid-related orphan receptors. To assess compounds that may interfere with the retinoid-related orphan receptor gamma (ROR-gamma) transcription factor, a cell-based luciferase assay was used. The CHO cell-based assay utilizes a TET-inducible ROR expression factor and ROR response element-LUC reporter gene. Reporter gene activity was induced using Doxycycline Hyclate and measured after 16 hr incubation. Tet-on ROR gamma CHO cells were used to screen against the Tox21 10K compound library for cytotoxicity by measuring the viability of the cells based on the quantitation of the ATP.
Tox21 Assay Protocol Summary: Tet-on ROR gamma CHO cells were dispensed at 1,000 cells in 4 uL of culture medium per well into white wall/solid bottom 1536-well plates using a Multidrop Combi (Thermo Scientific, Waltham, MA) dispenser. Following incubation at 37 C and 5% CO2 for 4 hr, 23 nL of compounds dissolved in DMSO, positive controls or DMSO only were transferred by a Pintool station (Kalypsys, San Diego, CA) and after 2 hr incubation at 37 C, one ul of 1 uM (final concentration) of Doxycycline Hyclate was added to all the wells by using a Flying Reagent Dispenser (FRD) (Aurora Discovery, San Diego, CA). After 16 hr incubation at 37 C and 5% CO2, 5 uL of CellTiter-Glo reagent (Promega Corporation, Madison, WI) was added to each assay plate using FRD. After 30 min incubation at room temperature, luminescence was quantified on a ViewLux plate reader (Perkin Elmer, Waltham, MA).
In general terms: In qHTS, concentration-response curves come from the screen itself.
In the case of `CC(C)COP(=O)(OCC(C)C)OCC(C)C`, the Potency entry is “inactive”.

On to `O=C1OC(c2ccc(O)c(S(=O)(=O)O)c2)(c2ccc(O)c(S(=O)(=O)O)c2)c2c(Br)c(Br)c(Br)c(Br)c21`, for which the Potency result is “inactive”.

Consider `Nc1cc2c3c(c1)C(c1ccccc1)=N[C@@H](NC(=O)c1cccnc1)C(=O)N3CC2`, for which the Potency result is “inactive”.

In the case of `ClCC(Cl)Cl`, the Potency entry is “inactive”.

In the case of `Clc1cccc(N2CCNCC2)c1`, the Potency result was “inactive”.

In the case of `CCOC(=O)C(c1c(O)c2ccccc2oc1=O)c1c(O)c2ccccc2oc1=O`, the Potency result was “inactive”.

For `CC1(C)COP(Oc2ccccc2)OC1`, the Potency entry is “inactive”.

Regarding `O=C1CN2CCOC2(c2ccccc2Cl)c2cc(Cl)ccc2N1` (stereo not given), the Potency entry is “inactive”.

Turning to `CC(Oc1ccc(Oc2ncc(C(F)(F)F)cc2Cl)cc1)C(=O)O` (stereo not given), the Potency entry was “inactive”.

For the compound `CCS(=O)(=O)CCSP(=O)(OC)OC`, the Potency entry was “inactive”.

`O=S(=O)(O)C(F)(F)C(F)(F)C(F)(F)C(F)(F)C(F)(F)C(F)(F)F`: the Potency entry is “inactive”.

On to `O=C(NCO)NCO`, for which the Potency result was “inactive”.

Turning to `C[N+](C)=CCl`, the Potency entry is “inactive”.

Regarding `CCC(C)(C)c1cc(-n2nc3ccccc3n2)c(O)c(C(C)(C)CC)c1`, the Potency entry was “inactive”.

Turning to `O=P(O)(Oc1ccccc1)Oc1ccccc1`, the Potency result was “inactive”.

In the case of `COC(=O)COc1ccc(Cl)cc1Cl`, the Potency entry was “inactive”.

`[O]=[Cd]`: the Potency result was “inactive”.

With `CC1CCC(=O)O1` (stereo not given), the Potency result was “inactive”.

Consider `C(CCOCC1CO1)COCC1CO1` (stereo not given), for which the Potency result is “inactive”.

`CN/C(=N\[N+](=O)[O-])NCC1CCOC1` (stereo not given): the Potency result is “inactive”.

Consider `CCCCCCBr`, for which the Potency result is “inactive”.

On to `COc1cc(C[C@@H](C)N)c(OC)cc1C`, for which the Potency result is “inactive”.

In the case of `O=C(O)c1cccc(Cl)c1`, the Potency entry was “inactive”.

For the compound `C[C@]12CC[C@H]3[C@@H](CCC4=CC(=O)CC[C@@]43C)[C@@H]1CC[C@@H]2C(=O)O`, the Potency result is “inactive”.

Take `Cc1coc2c1CCC(C)C2` (stereo not given): the Potency result is “inactive”.

For `COc1cc(OC)nc(Oc2cccc(Oc3nc(OC)cc(OC)n3)c2C(=O)O)n1`, the Potency result is “inactive”.

Regarding `CCN(CC)c1nc(C)cc(OP(=S)(OC)OC)n1`, the Potency result was “inactive”.

For the compound `CCCCOC(=O)c1ccccc1C(=O)O`, the Potency entry is “inactive”.

In the case of `NC(=O)O`, the Potency entry is “inactive”.

As to `CS(=O)(=O)c1cc(C(F)(F)F)ccc1C(=O)c1cnoc1C1CC1`, the Potency entry is “inactive”.

`COc1ccc(C(=O)N2CCCC2=O)cc1`: the Potency entry was “inactive”.

With `CN1C[C@@H](NS(=O)(=O)N(C)C)C[C@@H]2c3cccc4c3c(cn4C)C[C@H]21`, the Potency result was “inactive”.

In the case of `CSc1ccc(C(=O)C(C)(C)N2CCOCC2)cc1`, the Potency result is “inactive”.

In the case of `CCC#N`, the Potency result was “inactive”.

In the case of `CNC(=O)Oc1c(C(C)(C)C)cc(C)cc1C(C)(C)C`, the Potency entry is “inactive”.

As for `ClCC(Cl)(Cl)Cl`, the Potency result was “inactive”.

With `CC(C)(C)C(=O)C(Oc1ccc(Cl)cc1)n1cncn1` (stereo not given), the Potency entry was “inactive”.

For `CN1CCC(O)(c2ccc(F)cc2)C(C(=O)c2ccc(F)cc2)C1` (stereo not given), the Potency result was “inactive”.

As for `COc1cc(OC)nc(Sc2cccc(Cl)c2C(=O)O)n1`, the Potency entry is “inactive”.

For `CNC(=O)O/N=C(\C)SC`, the Potency entry was “inactive”.

For the origin of these results see PubChem BioAssay (Tox21).
